Consider 40 compounds from PubChem BioAssay (Tox21).

Each structure is given as a SMILES string. Results filed as inconclusive are left out. More than one record can exist for a structure, and the calls need not agree. Active and inactive are the calls of the source. The call rests on the fitted dose curve.
On the % scale 0 is the no-effect control and ±100 the full control effect; potency means the concentration at half of the fitted maximal effect.

This assay in a line: qHTS assay to identify small molecule antagonists of the estrogen receptor alpha (ER-alpha) signaling pathway using the BG1 cell line (AID 743080).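 Further: BG1 cells stimulated with 17beta-estradiol alongside compound; nearly all actives have a fitted effect of over 25% in size.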 As to conditions: BG1Luc4E2 ERE-luciferase antagonist mode, luminescence; series mostly up to 70.3 µM; activity change, negative = inhibition: at the top concentration. The text has this: National Center for Advancing Translational Sciences [NCATS]
NIH Chemical Genomics Center [NCGC]
U.S. Environmental Protection Agency [EPA]
National Institutes of Environmental Health Sciences [NIEHS]
National Toxicology Program [NTP]
U.S. Food and Drug Administration [FDA]
Estrogen receptor (ER), a nuclear hormone receptor, plays an important role in development, metabolic homeostasis and reproduction. Endocrine disrupting chemicals (EDCs) and their interactions with steroid hormone receptors like ER causes disruption of normal endocrine function. Therefore, it is important to understand the effect of environmental chemicals on the ER signaling pathway. To identify ER antagonists, BG1-Luc-4E2 cell line (provided by Dr. Michael Denison from University of California) has been used to screen the Tox21 10K compound library. BG1Luc4E2 cell line endogenously expresses full-length ER-alpha and is stably transfected with a plasmid containing four estrogen responsive elements (ERE) upstream of a luciferase reporter gene.
Tox21 Assay Protocol Summary:
BG1-Luc-4E2 cells were cultured in phenol red free assay medium containing 10% charcoal stripped FBS for 5 days before the assay was performed. The cells were dispensed at 4,000 cells/4 uL of assay medium per well into white wall/solid-bottom 1536-well plates using a Multidrop Combi (ThermoFisher Scientific, Waltham, MA) dispenser. The assay plates were incubated at a 37C and 5% CO2 for 24 h, and then 23 nL of compounds dissolved in DMSO, positive controls or DMSO only was transferred to the assay plate using a Pintool station (Kalypsys, San Diego, CA), followed by addition of 1 uL of 17beta-estradiol in assay medium using a Flying Reagent Dispenser (Aurora Discovery, San Diego, CA). After the plates were incubated at 37 C and 5% CO2 for 21.5 h, 1 uL of CellTiter-Fluor reagent (Promega, Madison, WI) of measuring cytotoxicity was added using Flying Reagent Dispenser (FRD) to each well. The assay plates were incubated at 37 C and 5% CO2 for additional 30 min and the fluorescence intensity was quantified by a ViewLux plate reader (PerkinElmer, Shelton, CT). For measuring luciferase reporter gene activity, 4 uL of ONE-Glo reagent (Promega) was added to each plate using an FRD and luminescence was quantified by a ViewLux plate reader after 30 min incubation at room temperature.
Background: qHTS replaces the single test concentration by a dilution series.
Take `CCCCOCCOC(=O)COc1cc(Cl)c(Cl)cc1Cl`: the “activity change, negative = inhibition” value is 8.01% (inactive).
The same measure, in the same setting: as for `CC(C)c1ccc2ncccc2c1`, the figure is -4.85% (inactive); as for `CC1=NN(c2cc(S(=O)(=O)O)ccc2Cl)C(=O)C1N=Nc1ccccc1` (stereo not given), 0.196% (inactive).
Same read-out and setting: as for `CC/C=C\CCOC(C)OCC` (stereo not given), the figure is 4.81% (inactive); as for `CCCCN1C=CN(C)C1`, 3.99% [at 32.5 µM] (inactive).
For `N[C@@H](CCC(=O)O)C(=O)O`, the Potency result is “inactive”.
With `CCCC(C)C(=O)OCC` (stereo not given), the “activity change, negative = inhibition” value is 3.39% (inactive).
With `O=C(O)CNC(=O)c1ccc(CO)o1`, the “activity change, negative = inhibition” value is 2.01% (inactive).
Still for that read-out and setting: under `Cc1ccc(-c2ncc(Cl)cc2-c2ccc(S(C)(=O)=O)cc2)cn1` stands -9.13% (inactive).
Consider `COc1ccnc(CS(=O)c2nc3cc(OC(F)F)ccc3[nH]2)c1OC` (stereo not given), for which the Potency entry is “inactive”.
In the case of `COCCOC[C@H](CC1(C(=O)NC2CCC(C(=O)O)CC2)CCCC1)C(=O)Oc1ccc2c(c1)CCC2` (stereo not given in full), the “activity change, negative = inhibition” value is 0.182% (inactive).
On the same count and under the same terms, as for `CCCCS(=O)(=O)N[C@@H](Cc1ccc(OCCCCC2CCNCC2)cc1)C(=O)O`, the figure is -1.25% (inactive); as for `CC(CO)(CO)[N+](=O)[O-]`, -1.92% (inactive).
For `CCCCCCC1CCC(=O)O1` (stereo not given), the “activity change, negative = inhibition” value was -0.174% [at 95 µM] (inactive).
Same read-out and setting: as for `CCC(C(=O)NC(=O)NC(C)=O)c1ccccc1` (stereo not given), the figure is -0.28% (inactive).
On the same count and under the same terms, under `Cc1ccc(C(=O)c2ccc(CC(=O)O)n2C)cc1` stands -18.8% [at 32.5 µM] (inactive).
Still for that read-out and setting: as for `Cc1cccc(C)c1NC(=O)CC12CCCN1CCC2`, the figure is 2.81% (inactive); as for `CN(C)CCN(C)CCN(C)C`, -6.17% (inactive).
Turning to `CN1CCC(=C2c3ccccc3CCc3cccnc32)CC1`, the “activity change, negative = inhibition” value is 16.2% (inactive).
On the same count and under the same terms, under `CC(C)=CCC/C(C)=C/C#N` stands 3.66% [at 95 µM] (inactive).
On the same count and under the same terms, under `CC1CCC(CO)CC1` (stereo not given) stands 4.03% [at 95 µM] (inactive).
Still for that read-out and setting: as for `C=CCOCC(O)CO` (stereo not given), the figure is 6.89% (inactive); as for `CCCCCC(=O)OCCc1ccccc1`, -8.71% (inactive); as for `Nc1c2c(nc3c1CCC3)CCCC2`, 1.15% (inactive).
On to `Nc1ccn([C@@H]2O[C@H](CO)[C@@H](O)[C@@H]2O)c(=O)n1`, for which the “activity change, negative = inhibition” value was -11.7% (inactive).
For `C=CC(=O)OCCCl`, the “activity change, negative = inhibition” value was 11.1% [at 95 µM] (inactive).
Regarding `CC(=O)c1ccc2ccccc2c1`, the “activity change, negative = inhibition” value is 0.291% (inactive).
Same read-out and setting: as for `O=S(=O)(O)c1cc(O)c(O)c(S(=O)(=O)O)c1`, the figure is 2.88% (inactive); as for `CCC(C)(CCCC(C)C)OC(C)=O` (stereo not given), 7.42% (inactive).
On the same count and under the same terms, as for `CCCCCCCCCCCCCCCCCCO`, the figure is -13.8% (inactive); as for `O=C(O)CC(C(=O)O)S(=O)(=O)O` (stereo not given), 3.17% (inactive).
Same read-out and setting: under `CCNS(=O)(=O)c1ccc(C)cc1` stands -9.51% [at 95 µM] (inactive); under `Cc1ccc(C(=O)Nc2ccc(S(=O)(=O)O)c3cc(S(=O)(=O)O)cc(S(=O)(=O)O)c23)cc1NC(=O)c1cccc(NC(=O)Nc2cccc(C(=O)Nc3cc(C(=O)Nc4ccc(S(=O)(=O)O)c5cc(S(=O)(=O)O)cc(S(=O)(=O)O)c45)ccc3C)c2)c1`, -1.38% (inactive); under `CC(CC=O)CC(C)(C)C` (stereo not given), -1.99% (inactive).
As for `CC(=O)O[C@@]12CO[C@@H]1C[C@H](O)[C@@]1(C)C(=O)[C@H](O)C3=C(C)[C@@H](OC(=O)[C@H](O)[C@@H](NC(=O)OC(C)(C)C)c4ccccc4)C[C@@](O)([C@@H](OC(=O)c4ccccc4)[C@H]21)C3(C)C`, the Potency was 59.6 nM (active) and inactive.
`CC(COc1ccccc1)NN` (stereo not given): the “activity change, negative = inhibition” value was 2.74% (inactive).
Regarding `CCN1C=CN(C)C1C` (stereo not given), the “activity change, negative = inhibition” value was -1.63% [at 95 µM] (inactive).
The same measure, in the same setting: under `Cc1ncc(COP(=O)(O)O)c(C=O)c1O` stands -3.53% (inactive); under `CC1=CCC(O)(C(C)C)CC1` (stereo not given), -2.99% (inactive); under `C[C@H]1C[C@H]2[C@@H]3CCC4=CC(=O)C=C[C@]4(C)[C@H]3C(=O)C[C@]2(C)[C@@]1(O)C(=O)CO`, 2.62% (inactive).
